Sampled rows, rich in hits. Any-hit rate of the full collection: about 18%.
TDP1 cell noCPT – qHTS for Inhibitors of human tyrosyl-DNA phosphodiesterase 1 (TDP1): qHTS in cells in absence of CPT; DT40 Tdp1-/- hTDP1 cells, no CPT, ATP luminescence, 48 h; Potency, µM (highest dose often 46.2 µM), for inactives: at the top dose activity change, negative = growth inhibition, actives largely listed as inhibitors; 420,000 tested, 15% active; AID 686978, 2013; further: nearly all actives have a fitted effect of over 55% in size
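Chicken DT40 Tdp1-/- cells stably complemented with human TDP1 were seeded at 400 cells/well with DMSO in place of 20 nM camptothecin. After compound pinning, cells grew at least 48 hr at 37 °C; viability read by CellTiter-Glo luminescence.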
GCN5L2 inh – qHTS Assay for Inhibitors of GCN5L2 | 390,000 tested, 0.21% active | GCN5L2 HAT assay, ThioGlo1 CoA-SH fluorescence | AID 504327, 2011 | Potency, µM (highest dose often 58.9 µM), for inactives: at the top dose activity change, negative = inhibition, actives largely listed as inhibitors
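Fluorescence readout, Ex340nm/Em540nm: ThioGlo1 (50uM final) reacts with free CoA thiol released as 20nM GCN5L2 acetylates H3(1-25) peptide (75uM) using acetyl-CoA (70uM). Compound and enzyme sat 15 min beforehand; 20 min room-temperature reaction.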
TDP1 block – qHTS Assay for Inhibitors of Tyrosyl-DNA Phosphodiesterase (TDP1); Tyrosyl-DNA phosphodiesterase 1 (Homo sapiens), Q9NUW8; Potency, µM (titrated, usually from 130 µM), without a hit: top-dose activity change, negative = inhibition, actives largely listed as inhibitors; 350,000 tested, 0.28% active; recombinant TDP1, AlphaScreen DNA substrate cleavage; further: nearly all actives have a fitted effect of over 40% in size
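AlphaScreen read-out: signal falls as enzyme removes the 3' tyrosine-FITC from a 5'-biotinylated DNA oligo (15 nM, 5 min, RT). Enzyme was E. coli-made recombinant Tdp1 at 1 nM, exposed to compound for 15 min beforehand; beads 10 ug/ml, 10 min.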
VDR inhibitor – Inhibitors of the vitamin D receptor (VDR): qHTS; Vitamin D3 receptor (Homo sapiens), P11473; AID 504847, 2011; 400,000 tested, 0.93% active; VDR-SRC2-3 peptide fluorescence polarization, 2 h; Potency, µM, inactives show max response, negative = inhibition, usual class: inhibitors
Target sequence (P11473 whole entry, looked up): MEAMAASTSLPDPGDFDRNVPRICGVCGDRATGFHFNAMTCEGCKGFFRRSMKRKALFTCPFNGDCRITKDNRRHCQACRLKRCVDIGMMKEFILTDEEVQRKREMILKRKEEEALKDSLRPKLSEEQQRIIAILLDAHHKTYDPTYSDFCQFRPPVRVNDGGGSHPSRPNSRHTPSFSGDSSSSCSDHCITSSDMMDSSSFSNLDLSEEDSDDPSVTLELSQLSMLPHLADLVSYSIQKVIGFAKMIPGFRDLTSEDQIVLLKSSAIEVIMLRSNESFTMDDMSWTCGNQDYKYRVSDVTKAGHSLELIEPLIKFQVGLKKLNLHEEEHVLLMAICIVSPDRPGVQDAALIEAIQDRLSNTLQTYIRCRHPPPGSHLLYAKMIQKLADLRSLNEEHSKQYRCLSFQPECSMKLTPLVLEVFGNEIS
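After 23 nl compound addition and a short centrifugation, plates sat for 2 hours at ambient temperature; polarization of fluorescence then indicated loss of VDR binding to peptide SRC2-3.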
PLK1 PBD inh – qHTS for Inhibitors of PLK1-PDB (polo-like kinase 1 - polo-box domain): Primary Screen. Serine/threonine-protein kinase PLK1 (Homo sapiens), P53350. Plk1 PBD binding of FITC phosphopeptide, fluorescence polarization. Potency, µM, without a hit: max response, negative = inhibition, hits mostly inhibitors. 360,000 tested, 2.8% active. AID 720504, 2013; further: series mostly up to about 57 µM; nearly all actives have a fitted effect of over 65% in size
DT40 TDP1 CPT – qHTS for Inhibitors of human tyrosyl-DNA phosphodiesterase 1 (TDP1): qHTS in cells in presence of CPT. chicken DT40 Tdp1-/-;hTDP1 cells + 20 nM CPT, ATP luminescence, 48 h. 420,000 tested, 12% active. Potency, µM (highest dose often 46.2 µM), for inactives: at the highest dose activity change, negative = growth inhibition, most hits filed as inhibitors; further: nearly all actives have a fitted effect of over 55% in size
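Chicken DT40 Tdp1-/- cells complemented with human TDP1, 400 cells/well, exposed to compounds plus 20 nM camptothecin for at least 48 h at 37 C; viability read as ATP content by CellTiter-Glo luminescence.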
* marks the source's active call; other numbers are inactive results; u = inconclusive; x = no result given; [ ] = remark or other dose. The call rests on the fitted dose curve; in most records, active means well fitted curve in the direction sought with a large enough effect; inconclusive means small, poorly fitted or top-dose-only effect, or another doubt; inactive means no such curve, though single readings can be large; an effect the other way counts as inactive or inconclusive. On the % scale 0 is the no-effect control and ±100 the full control effect; potency means the concentration at half of the fitted maximal effect.

SMILES	TDP1 cell noCPT	GCN5L2 inh	TDP1 block	VDR inhibitor	PLK1 PBD inh	DT40 TDP1 CPT
CC(=O)Nc1ccc(-c2nnc(SCc3c(C)cc(C)cc3C)n2C)cc1	-26%	3%	-4%	-8%	-6%	-28%
O=C(CSc1nnc(-c2ccc3c(c2)OCO3)o1)Nc1ncc(Cl)cc1Cl	21µM*	0%	3%	u	-3%	21µM*
COc1ccc(S(=O)(=O)N2CCCCCC2)cc1NC(=O)CN1C(=O)NC(C)(c2ccc(C)cc2)C1=O (stereo unspecified)	u	-1%	-5%	1%	4%	u
FC(F)Oc1ccc(-c2csc(NNC3=NCCCCC3)n2)cc1	15µM*	-4%	10%	u	3.8µM*	4.6µM*
CCc1nc2c(OCc3ccc(OC(F)F)cc3)cccn2c1N(C)C(=O)c1ccc(OC)cc1	13µM*	x	x	x	-5%	18µM*
O=C(CCCN1CCN(c2ccccc2)CC1)c1ccc(F)cc1	u	x	x	x	2%	u
COC(=O)c1cc2oc(C)cc2n1CC(=O)Nc1ccc(C)cc1C	-27%	-1%	-8%	9%	x	-21%
Ic1ccc(Nc2nc(NCCN3CCOCC3)nc(N3CCOCC3)n2)cc1	2.8µM*	x	x	x	x	5µM*
Cc1ccc(-c2csc(NC(=O)c3cc([N+](=O)[O-])ccc3N3CCOCC3)n2)cc1	u	-13%	7%	-14%	-7%	u
COc1ccc(C(=O)Nc2ccc(NC(=O)c3cccs3)cc2)cc1OC	18µM*	4%	0%[12.3 µM]	-19%	x	u
CC(Oc1ccc(F)cc1)c1nnc(SCC(=O)N(c2ccccc2)C2CCS(=O)(=O)C2)o1 (stereo unspecified)	-84%	-25%	-10%	15%	-9%	u
COc1ccccc1NC(=O)c1cccs1	-10%	-3%	4%	-3%	-13%	-6%
O=C(Nc1ccc2c(c1)OCO2)C1CCN(C(=O)c2ccc(Br)cc2)CC1	u	-2%	3%	10%	-6%	-22%
COc1ccc2[nH]cc(CCNc3cc(-c4ccccc4OC)ncn3)c2c1	u	-14%	x	-22%	x	16µM*
COC(=O)c1ccc(C)c(NC(=O)CCCN2C(=O)NC(C)(C)C2=O)c1	3%	-2%	-1%	-18%	-1%	0%
Cc1cccc(C)c1NC(=O)C1(C)CN(S(C)(=O)=O)CC(=O)N1CCc1c[nH]c2ccccc12 (stereo unspecified)	1%	x	x	x	-16%	15%
N[C@@H](Cc1cc(I)c(Oc2ccc(O)cc2)c(I)c1)C(=O)O	u	0%	6%	9%	x	1%
Cc1ccccc1-c1nc(SCC(=O)NCc2ccco2)c2c(=O)n(C)c(=O)n(C)c2n1	7%	-4%	3%	-6%	x	-24%
COc1cc(C=O)cc(OC)c1OS(=O)(=O)c1ccc(NC(C)=O)cc1	u	-13%	3%	3%	2%	u
CCC1=Nc2cc(C(=O)NC3CCC(C)CC3)ccc2Sc2ccc(C)cc21 (stereo unspecified)	0.65µM*	-14%	2%[12.3 µM]	11%	x	1.3µM*
CC1CCC(NC(=O)COC(=O)CCC(=O)c2ccc(Cl)s2)CC1 (stereo unspecified)	-10%	-3%	0%	-14%	-7%	-5%
CCN1C/C(=C\c2cccc([N+](=O)[O-])c2)C(=O)/C(=C/c2cccc([N+](=O)[O-])c2)C1	0.92µM*	-3%	1%	u	u	0.65µM*
Cc1oc2c(c1C(=O)Nc1ccccc1Br)C1=NCCN1C=N2	21µM*	-10%	5%	11%	x	18µM*
Cc1ccc2c(c1)-c1c(c(C(=O)N3CCN(c4cc(Cl)ccc4C)CC3)nn1C)CS2	18µM*	3%	11%	5%	x	u
O=C1CCCN1CC(O)CS(=O)(=O)Cc1ccc(Cl)c(Cl)c1 (stereo unspecified)	4%	-2%	x	0%	-9%	-1%
SMILES	TDP1 cell noCPT	GCN5L2 inh	TDP1 block	VDR inhibitor	PLK1 PBD inh	DT40 TDP1 CPT
Cc1c(C(=O)NC2CCN(Cc3ccccc3)C2)oc2c(Cl)cccc12 (stereo unspecified)	-22%	-5%	8%	-4%	1%	u
Cc1c(C(=O)NCC2COCCO2)cnn1-c1nccc(-c2cccs2)n1 (stereo unspecified)	-26%	x	x	x	x	-22%
CN(CCc1ccccc1)C(=O)c1ccc(NC(=O)Cc2ccc(NC(=O)C3CCCN(S(=O)(=O)c4cccc([N+](=O)[O-])c4)C3)cc2)cc1 (stereo unspecified)	-20%	x	x	-21%	-5%	-21%
Cc1ccc(C(=O)NNC(=S)NCC2CCCO2)cc1[N+](=O)[O-] (stereo unspecified)	u	-2%	4%	-14%	2%	u
COc1ccccc1CNC(=O)CCNS(=O)(=O)c1ccc2c(c1)oc(=O)n2C	-1%	-15%	1%	8%	13%	-6%
O[Si](CCCN1CCCCC1)(c1ccc(F)cc1)C1CCCCC1 (stereo unspecified)	26µM*	3%	10%[56.1 µM]	-8%	-3%	u
COc1ccc(N2CCc3c(C)nc4c(OC)cc(OC)cc4c32)cc1	15µM*	25%	3%	7%	-11%	23µM*
COc1ccc(-c2noc(C(C)n3nc(C)c([N+](=O)[O-])c3C)n2)cc1OC (stereo unspecified)	u	0%	4%	15%	-2%	u
O=C(NCc1cc([N+](=O)[O-])ccc1O)c1cccc(NS(=O)(=O)c2ccccc2)c1	0%	-34%	3%	-2%	-4%	-4%
CC(=O)Nc1c2c(nn1-c1ccccc1C)CS(=O)(=O)C2	6%	-6%	x	4%	-3%	2%
O=C(Cn1c(=O)oc2cc(S(=O)(=O)N3CCCCC3)ccc21)NCc1ccc(Cl)cc1	7.3µM*	-11%	2%	10%	x	9.2µM*
COc1ccc(-c2nc(CS(=O)CC(=O)NC3CCCC3)c(C)o2)cc1 (stereo unspecified)	-8%	0%	4%	u	27µM*	u
CCOC=C1SC(=S)N(c2ccccc2OC)C1=O	-16%	x	x	x	u	1%
